High-throughput results as filed in PubChem BioAssay.
The list is not random: actives were taken first. Their share in the collection is about 9.4%.
SMN2 splice up: qHTS Assay for Enhancers of SMN2 Splice Variant Expression. Potency, µM (top dose mostly 46.1 µM), inactives show at the highest dose activity change, positive = activation, usual class: activators. AID 1458, 2008. actives 2.8% (n = 210,000). HEK293 SMN2-luciferase splicing reporter, luminescence, 30-36 h; note: % of control where 0% means no effect; nearly all actives have a fitted effect of over 55% in size
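HEK293 cells carry an SMN2 minigene-luciferase reporter in which exon 7 inclusion puts luciferase in frame. Cells were seeded at 2000 cells/well, attached for 10-12 hours, then exposed to compounds for 30-36 hours at 37C before ONE-Glo luminescence.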
FLuc modulator: qHTS profiling assay for firefly luciferase inhibitor/activator using purifed enzyme and Km concentrations of substrates (counterscreen for miR-21 project). Luciferin 4-monooxygenase (Photinus pyralis), P08659. purified FLuc, Km substrates, luminescence inhibition. actives 6.9% (n = 360,000). AID 588342, 2011. Potency, µM (titrated, usually from 57.5 µM), inactives show at the highest dose activity change, negative = inhibition, usual class: inhibitors;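 note: plate controls were vehicle for no effect and reference inhibitor for full effect; nearly all actives have a fitted effect of over 55% in size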
Target sequence (P08659 whole entry, looked up): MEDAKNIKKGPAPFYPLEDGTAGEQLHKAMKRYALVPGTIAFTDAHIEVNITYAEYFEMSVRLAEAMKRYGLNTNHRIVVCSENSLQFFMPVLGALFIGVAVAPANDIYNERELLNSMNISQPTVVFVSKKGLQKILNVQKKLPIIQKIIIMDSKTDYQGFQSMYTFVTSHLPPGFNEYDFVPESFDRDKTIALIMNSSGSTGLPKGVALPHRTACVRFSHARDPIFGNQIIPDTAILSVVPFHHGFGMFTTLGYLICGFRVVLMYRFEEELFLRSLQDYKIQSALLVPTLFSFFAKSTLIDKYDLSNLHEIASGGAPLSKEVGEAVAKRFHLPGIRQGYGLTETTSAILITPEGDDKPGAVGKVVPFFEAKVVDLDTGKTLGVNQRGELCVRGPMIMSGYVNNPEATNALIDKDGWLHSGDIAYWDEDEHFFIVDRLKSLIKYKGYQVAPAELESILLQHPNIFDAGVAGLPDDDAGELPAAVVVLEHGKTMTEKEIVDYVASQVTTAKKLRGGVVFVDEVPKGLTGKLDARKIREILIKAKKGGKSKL
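Biochemical qHTS of compounds, final roughly 60 µM downward over six points, against 10 nM purified firefly luciferase using Km concentrations of substrates (10 uM D-luciferin, 10 uM ATP) in Tris acetate pH 7.5 buffer; luminescence output.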
Rab9 prom act: qHTS Assay for Rab9 Promoter Activators; Huh7 Rab9 promoter-luciferase reporter, luminescence, 24 h; Potency, µM (top dose mostly 9.22 µM), inactives show at the highest dose activation, negative = inhibition, hits mostly activators; actives 2.8% (n = 320,000); AID 485297, 2010; note: % of control where 0% means no effect; nearly all actives have a fitted effect of over 60% in size
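Using Huh7 cells stably transfected with Rab9 promoter–luciferase, compounds were incubated 24 h at 37 °C, 5% CO2; luciferase luminescence was read 10 min after reagent addition.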
NPC1 prom act: qHTS Assay for NPC1 Promoter Activators | actives 2.4% (n = 320,000) | AID 485313, 2010 | Potency, µM (highest dose often 9.22 µM), for the others: top-dose activation, hits mostly activators | Huh7 NPC1 promoter luciferase reporter, 24 h; note: % of control where 0% means no effect; nearly all actives have a fitted effect of over 60% in size
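Luciferase expression driven by the NPC1 promoter was measured in stably transfected Huh7 cells after a 24 h compound incubation, using a luciferase reagent and a luminescence read.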
ELG1 DNA repair: qHTS screen for small molecules that inhibit ELG1-dependent DNA repair in human embryonic kidney (HEK293T) cells expressing luciferase-tagged ELG1 | HEK293T ELG1-luciferase reporter, luminescence, 16 h; DNA damage induced by 5-fluorouridine | Potency, µM (titrated, usually from 46.1 µM), for the others: top-dose activity change, negative = inhibition, most hits filed as inhibitors | actives 2.3% (n = 330,000) | AID 504467, 2011; note: % is set by controls: 0 for no effect and ±100 for the full control effect; nearly all actives have a fitted effect of over 55% in size
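Luminescence from the luciferase reporter, measured 30 min after ONE-Glo reagent at room temperature, was the read-out. Beforehand, 2,000 cells per well were exposed for 16 hr at 37 °C to 5-fluorouridine together with compound or vehicle.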
ELG1 genotox: qHTS screen for small molecules that induce genotoxicity in human embryonic kidney (HEK293T) cells expressing luciferase-tagged ELG1; HEK293T ELG1-luciferase reporter, luminescence, 16 h; Potency, µM (highest dose often 46 µM), for the others: at the highest dose activity change, positive = activation, usual class: activators; actives 1.3% (n = 330,000); note: % of control where 0% means no effect; nearly all actives have a fitted effect of over 60% in size
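Genotoxic stress is detected as increased luminescence from luciferase-tagged ELG1 in HEK293T cells, measured with ONE-Glo after a 16 hr treatment at 37 °C.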
* hit, by the source's call; [ ] = remark or other dose. Calls come from the whole dose curve; as a rule, active = well fitted curve in the direction sought with a large enough effect; inconclusive = small, poorly fitted or top-dose-only effect, or another doubt; inactive = no such curve, though single readings can be large; an effect the other way counts as inactive or inconclusive. Potency is the fitted concentration of half-maximal effect.

How did CCS(=O)(=O)N1Cc2ccccc2CC1C(=O)Nc1ccc(OC)c(OC)c1 (stereo not given) do in these assays?
FLuc modulator: 1%; Rab9 prom act: 7%; NPC1 prom act: 0%; ELG1 DNA repair: -2%; ELG1 genotox: 0%

Results for COc1ccccc1/C=N/N1CCN(c2ccc(Cl)cc2)CC1 ?
FLuc modulator: 2%; Rab9 prom act: -4%; NPC1 prom act: -1%; ELG1 DNA repair: -14%; ELG1 genotox: -3%

How did O=C(Nc1ccc2oc(-c3ccccc3)nc2c1)c1ccc2ccccc2c1 do in these assays?
SMN2 splice up: -9%; FLuc modulator: 3%

Results for COC(=O)C1=C(O)/C(=C\c2ccc(CNS(=O)(=O)c3ccccc3)o2)N=C1C ?
SMN2 splice up: -9%[1.84 µM]; FLuc modulator: 1%; Rab9 prom act: 14%; NPC1 prom act: 9%; ELG1 DNA repair: 11%; ELG1 genotox: 0%

Results for COc1cc(C(=O)Nc2nc(OC)c(-c3ccccc3)c(OC)n2)cc(OC)c1OC ?
SMN2 splice up: -1%; FLuc modulator: 3%; Rab9 prom act: -1%; NPC1 prom act: -2%; ELG1 DNA repair: 9.2µM*; ELG1 genotox: -15%

Results for CCC(C(=O)Nc1ccc(C(=O)OC)cc1)n1nc(-c2ccc(C)cc2)c2c(c1=O)CCCC2 (stereo not given) ?
SMN2 splice up: -15%; FLuc modulator: -1%

How did COC(=O)c1ccc(COc2cc([N+](=O)[O-])cc3cccnc23)o1 do in these assays?
FLuc modulator: 21µM*; Rab9 prom act: -1%; NPC1 prom act: 0%; ELG1 DNA repair: 12%; ELG1 genotox: -2%

Results for COc1ccccc1CNC(=O)Cc1c(C)c2c(cc(C)c3c(C)coc32)oc1=O ?
SMN2 splice up: -1%; FLuc modulator: -2%

Results for CCCSc1ncc(Cl)c(C(=O)Nc2nc3ccc(C)cc3s2)n1 ?
SMN2 splice up: 3%; FLuc modulator: 2%

What do the screens show for `O=C(N/N=C/c1cccs1)c1cccc(NC(=O)c2ccccc2Cl)c1`?
SMN2 splice up: 1%; FLuc modulator: 24µM*; Rab9 prom act: 8%; NPC1 prom act: 10%; ELG1 DNA repair: -4%; ELG1 genotox: 1%

Results for O=C(CSC1=NCCN1)Nc1ccccc1 ?
SMN2 splice up: -8%[9.22 µM]

Results for CC(=O)Nc1nc(C)c(C(C)=O)s1 ?
SMN2 splice up: 2%; FLuc modulator: 0%; Rab9 prom act: 9%; NPC1 prom act: -2%; ELG1 DNA repair: -3%; ELG1 genotox: -5%

Results for CCOc1cc(NC(=S)NCC2CCCO2)c(OCC)cc1NC(=O)c1ccc(OC)cc1 (stereo not given) ?
SMN2 splice up: -13%; FLuc modulator: -5%; Rab9 prom act: -4%; NPC1 prom act: -2%; ELG1 DNA repair: 13µM*; ELG1 genotox: -9%

What do the screens show for `O=C(Nc1ccc(NC(=O)c2ccco2)cc1)c1ccc2c(c1)OCO2`?
SMN2 splice up: 12%; FLuc modulator: 0%; Rab9 prom act: 7%; NPC1 prom act: 4%; ELG1 DNA repair: 0%; ELG1 genotox: inconclusive

Results for C[C@H]1CC2[C@@H]3CCC4=CC(=O)C=C[C@]4(C)[C@@]3(F)[C@@H](O)C[C@]2(C)[C@@]1(O)C(=O)CO (stereo not given in full) ?
SMN2 splice up: 6%

Results for CCN(CC)S(=O)(=O)c1ccc(C(=O)N2CC(=O)Nc3ccc(F)cc3C2c2ccccc2)cc1 (stereo not given) ?
SMN2 splice up: 2%; FLuc modulator: 9%

What do the screens show for `CN(C)c1ccc(CNC(=O)c2ccc3nc(CCc4ccccc4)oc3c2)cc1`?
FLuc modulator: -5%

How did CCc1nnc2c3ccccc3nc(N3CCN(c4cc(Cl)ccc4C)CC3)n12 do in these assays?
FLuc modulator: -8%

How did O=C1CC(c2nc3ccccc3n2CCCCOc2ccccc2)CN1c1ccccc1Cl (stereo not given) do in these assays?
SMN2 splice up: -52%; FLuc modulator: 0%

Results for COc1ccc(C(=O)CNc2cccc(F)c2)cc1 ?
FLuc modulator: 11µM*; Rab9 prom act: 11%[1.84 µM]; NPC1 prom act: inconclusive; ELG1 DNA repair: inconclusive; ELG1 genotox: inconclusive

Results for c1ccc(-n2ncc3c(NCCN4CCCCC4)ncnc32)cc1 ?
SMN2 splice up: 10%; FLuc modulator: 19µM*; Rab9 prom act: inconclusive; NPC1 prom act: inconclusive; ELG1 DNA repair: inconclusive; ELG1 genotox: inconclusive

Results for Cc1nnsc1C(=O)Oc1ccccc1Cl ?
FLuc modulator: 1%

How did CC(C)CCN1C(=O)c2ccccc2CC1(C)C(=O)NC1CCC(C)CC1 (stereo not given) do in these assays?
SMN2 splice up: 1%; FLuc modulator: -1%

What do the screens show for `COc1ccc(Cl)cc1NC(=O)Cn1cc(C(=O)c2ccncc2)c(=O)c2cc(C)ccc21`?
FLuc modulator: -4%

How did COc1cccc(-c2nn(-c3ccccc3)cc2C(=O)O)c1 do in these assays?
SMN2 splice up: -18%; FLuc modulator: inconclusive; Rab9 prom act: -7%; NPC1 prom act: -4%; ELG1 DNA repair: -9%; ELG1 genotox: 2%

How did O=[N+]([O-])c1ccccc1OCCOc1ccccc1[N+](=O)[O-] do in these assays?
FLuc modulator: -8%; Rab9 prom act: 2µM*; NPC1 prom act: 3.5µM*; ELG1 DNA repair: inconclusive; ELG1 genotox: 11%

Results for CCN(CC)c1ccc(C=Nc2ccc(C)cc2C)c(O)c1 ?
FLuc modulator: 3.4µM*; Rab9 prom act: inconclusive; NPC1 prom act: 28%; ELG1 DNA repair: inconclusive; ELG1 genotox: 9%

What do the screens show for `Cc1ccc(-n2c(C)cc(/C=N/NC(=O)CC3(C)OCCO3)c2C)c(C)c1`?
SMN2 splice up: -48%; FLuc modulator: inconclusive; Rab9 prom act: 1%; NPC1 prom act: 1%; ELG1 DNA repair: -5%; ELG1 genotox: -1%

How did c1ccc(-c2csc(N3CCSCC3)n2)cc1 do in these assays?
SMN2 splice up: 7%; FLuc modulator: 24µM*; Rab9 prom act: inconclusive; NPC1 prom act: 13%; ELG1 DNA repair: inconclusive; ELG1 genotox: 0%

How did N[C@@H](CSCc1ccc(I)cc1)C(=O)O do in these assays?
SMN2 splice up: -4%[9.22 µM]
